Data from PMC7862700, “An all-to-all approach to the identification of sequence-specific readers for epigenetic DNA modifications on cytosine”.

Assays:
Assay in all cases: DAPPL (digital affinity profiling via proximity ligation, sequencing); 10 mM Tris-HCl pH 7.5, 50 mM NaCl, 1 mM DTT, 4% glycerol, room temperature, 30 min; GST-TFs on glutathione beads, 16-mer random dsDNA library, 0.1% formaldehyde crosslink after washing; high values mean tight binding
FLI1 = target: T1, FLI1 (Homo sapiens, UniProt Q01543 1-452); settings: protein: recombinant; tags: N-terminal GST; dsDNA, one strand shown
T1 sequence: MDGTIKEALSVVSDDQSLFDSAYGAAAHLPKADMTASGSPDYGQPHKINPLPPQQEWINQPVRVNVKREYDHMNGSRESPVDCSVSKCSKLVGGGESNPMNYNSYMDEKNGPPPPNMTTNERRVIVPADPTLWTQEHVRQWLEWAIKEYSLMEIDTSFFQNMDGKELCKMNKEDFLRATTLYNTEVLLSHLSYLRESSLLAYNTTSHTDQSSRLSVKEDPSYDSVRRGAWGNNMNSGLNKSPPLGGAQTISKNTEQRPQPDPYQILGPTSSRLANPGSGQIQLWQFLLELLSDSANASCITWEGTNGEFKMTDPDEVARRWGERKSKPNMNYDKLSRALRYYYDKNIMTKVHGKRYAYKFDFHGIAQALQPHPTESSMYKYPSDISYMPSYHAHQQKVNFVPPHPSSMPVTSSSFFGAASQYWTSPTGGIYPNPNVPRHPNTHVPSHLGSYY
Procedure, shortened: (§1)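 Human transcription factors carrying a GST fusion were produced in yeast, bound to glutathione beads, tagged with DNA barcodes and pooled together with a tag-only sample. Each pool was held with 200 nmole of a random double-stranded 16-mer DNA library in Tris/NaCl/DTT/glycerol buffer for 30 min at room temperature, then washed, crosslinked in 0.1% formaldehyde, proximity-ligated with BsaI/T4 ligase (1 h, 37 °C), PCR-amplified and sequenced on an Illumina NextSeq500. Binding signal is the read frequency of each hexamer for a given factor divided by its frequency in the tag-only sample.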

ELK1 = target: T2, ELK1 (Homo sapiens, UniProt P19419 1-428); settings: protein: recombinant; tags: N-terminal GST; dsDNA, one strand shown
T2 sequence: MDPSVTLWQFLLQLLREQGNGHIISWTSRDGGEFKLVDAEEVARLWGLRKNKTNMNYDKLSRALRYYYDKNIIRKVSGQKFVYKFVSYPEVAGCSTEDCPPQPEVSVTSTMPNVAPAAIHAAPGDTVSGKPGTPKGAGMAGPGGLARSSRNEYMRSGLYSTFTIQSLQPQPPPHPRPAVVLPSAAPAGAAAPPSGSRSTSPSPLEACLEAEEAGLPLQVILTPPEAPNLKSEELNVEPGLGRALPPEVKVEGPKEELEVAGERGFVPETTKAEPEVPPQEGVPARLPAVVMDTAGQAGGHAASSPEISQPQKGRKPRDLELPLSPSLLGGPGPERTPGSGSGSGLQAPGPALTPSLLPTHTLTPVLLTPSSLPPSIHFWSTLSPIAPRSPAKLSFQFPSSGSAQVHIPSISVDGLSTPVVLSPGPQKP
Procedure, shortened: as §1

GABPA = target: T3, GABPA (Homo sapiens, UniProt Q06546 1-454); settings: protein: recombinant; tags: N-terminal GST; dsDNA, one strand shown
T3 sequence: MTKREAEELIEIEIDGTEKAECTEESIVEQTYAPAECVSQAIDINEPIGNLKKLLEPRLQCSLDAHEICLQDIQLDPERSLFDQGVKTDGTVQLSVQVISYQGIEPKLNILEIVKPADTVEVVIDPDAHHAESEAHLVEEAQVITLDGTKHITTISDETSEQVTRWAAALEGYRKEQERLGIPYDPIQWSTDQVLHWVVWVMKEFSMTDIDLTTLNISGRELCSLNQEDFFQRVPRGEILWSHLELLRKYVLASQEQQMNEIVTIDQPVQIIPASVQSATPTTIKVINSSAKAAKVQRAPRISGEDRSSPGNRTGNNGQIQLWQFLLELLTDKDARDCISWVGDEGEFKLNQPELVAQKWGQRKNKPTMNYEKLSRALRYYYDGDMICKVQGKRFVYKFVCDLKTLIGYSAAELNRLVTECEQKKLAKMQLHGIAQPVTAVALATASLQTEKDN
Procedure, shortened: as §1

ERG = target: T4, ERG (Homo sapiens, UniProt P11308 1-479); settings: protein: recombinant; tags: N-terminal GST; dsDNA, one strand shown
T4 sequence: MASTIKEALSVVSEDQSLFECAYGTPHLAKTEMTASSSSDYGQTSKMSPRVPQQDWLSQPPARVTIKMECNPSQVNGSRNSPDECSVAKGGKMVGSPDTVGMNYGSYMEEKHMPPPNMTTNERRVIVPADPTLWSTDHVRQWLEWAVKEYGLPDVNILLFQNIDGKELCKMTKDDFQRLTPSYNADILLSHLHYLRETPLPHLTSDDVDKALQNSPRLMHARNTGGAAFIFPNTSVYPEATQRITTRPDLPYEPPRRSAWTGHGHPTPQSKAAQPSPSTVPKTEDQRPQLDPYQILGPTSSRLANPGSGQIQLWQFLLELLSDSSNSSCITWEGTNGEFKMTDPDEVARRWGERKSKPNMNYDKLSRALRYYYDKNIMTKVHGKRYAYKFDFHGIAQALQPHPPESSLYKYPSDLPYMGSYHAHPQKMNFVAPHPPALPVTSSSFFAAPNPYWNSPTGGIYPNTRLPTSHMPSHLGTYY
Procedure, shortened: as §1

ELF1 = ELF1 (Homo sapiens, UniProt P32519 1-619); settings: protein: recombinant; tags: N-terminal GST; dsDNA, one strand shown
Procedure, shortened: as §1

EHF = target: T5, EHF (Homo sapiens, UniProt Q9NZC4 1-300); settings: protein: recombinant; tags: N-terminal GST; dsDNA, one strand shown
T5 sequence: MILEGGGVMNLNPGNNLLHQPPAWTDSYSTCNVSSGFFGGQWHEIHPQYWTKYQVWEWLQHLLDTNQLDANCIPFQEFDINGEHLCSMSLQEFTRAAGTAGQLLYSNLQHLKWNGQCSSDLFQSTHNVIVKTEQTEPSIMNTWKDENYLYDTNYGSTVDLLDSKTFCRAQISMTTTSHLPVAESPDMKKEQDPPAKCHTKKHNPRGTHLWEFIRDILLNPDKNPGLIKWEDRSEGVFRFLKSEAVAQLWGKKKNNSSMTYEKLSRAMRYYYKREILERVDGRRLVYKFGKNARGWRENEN
Procedure, shortened: as §1

SPI1 = SPI1 (Homo sapiens, UniProt P17947 1-270); settings: protein: recombinant; tags: N-terminal GST; dsDNA, one strand shown
Procedure, shortened: as §1

SPIB = SPIB (Homo sapiens, UniProt Q01892 1-262); settings: protein: recombinant; tags: N-terminal GST; dsDNA, one strand shown
Procedure, shortened: as §1

ELK3 = target: T6, ELK3 (Homo sapiens, UniProt P41970 1-407); settings: protein: recombinant; tags: N-terminal GST; dsDNA, one strand shown
T6 sequence: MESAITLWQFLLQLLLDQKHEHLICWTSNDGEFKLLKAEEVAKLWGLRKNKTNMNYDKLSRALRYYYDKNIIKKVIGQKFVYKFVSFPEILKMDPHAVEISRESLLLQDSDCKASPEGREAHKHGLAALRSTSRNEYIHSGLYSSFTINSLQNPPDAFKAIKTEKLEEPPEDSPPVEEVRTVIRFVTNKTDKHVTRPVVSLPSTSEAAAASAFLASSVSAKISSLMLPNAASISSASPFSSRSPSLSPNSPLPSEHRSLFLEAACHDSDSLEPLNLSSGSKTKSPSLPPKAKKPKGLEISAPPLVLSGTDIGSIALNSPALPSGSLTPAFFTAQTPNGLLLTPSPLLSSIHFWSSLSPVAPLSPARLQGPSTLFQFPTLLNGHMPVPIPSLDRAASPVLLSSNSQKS
Procedure, shortened: as §1

FEV = target: T7, FEV (Homo sapiens, UniProt Q99581 1-238); settings: protein: recombinant; tags: N-terminal GST; dsDNA, one strand shown
T7 sequence: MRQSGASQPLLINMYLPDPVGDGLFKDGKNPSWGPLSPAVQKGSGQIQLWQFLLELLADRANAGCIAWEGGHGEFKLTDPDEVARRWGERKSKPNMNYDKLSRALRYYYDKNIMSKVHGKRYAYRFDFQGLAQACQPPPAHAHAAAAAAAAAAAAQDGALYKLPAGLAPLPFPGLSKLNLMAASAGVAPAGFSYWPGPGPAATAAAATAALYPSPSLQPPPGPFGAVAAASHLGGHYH
Procedure, shortened: as §1

ETV5 = ETV5 (Homo sapiens, UniProt P41161 1-510); settings: protein: recombinant; tags: N-terminal GST; dsDNA, one strand shown
Procedure, shortened: as §1

HSF1 = HSF1 (Homo sapiens, UniProt Q00613 1-529); settings: protein: recombinant; tags: N-terminal GST; chain copies: 3; dsDNA, one strand shown
Procedure, shortened: as §1

SPIC = target: T8, SPIC (Homo sapiens, UniProt Q8N5J4 1-248); settings: protein: recombinant; tags: N-terminal GST; dsDNA, one strand shown
T8 sequence: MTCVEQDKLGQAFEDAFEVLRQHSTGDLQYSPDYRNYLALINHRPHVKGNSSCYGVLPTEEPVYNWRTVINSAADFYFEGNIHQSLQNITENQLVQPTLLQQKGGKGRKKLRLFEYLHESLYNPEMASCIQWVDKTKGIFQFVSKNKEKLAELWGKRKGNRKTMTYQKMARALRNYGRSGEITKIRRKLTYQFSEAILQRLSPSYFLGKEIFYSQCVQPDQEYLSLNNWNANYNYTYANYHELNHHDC
Procedure, shortened: as §1

ELF4 = ELF4 (Homo sapiens, UniProt Q99607 1-663); settings: protein: recombinant; tags: N-terminal GST; dsDNA, one strand shown
Procedure, shortened: as §1

ELK4 = target: T9, ELK4 (Homo sapiens, UniProt P28324-2 1-405); settings: protein: recombinant; tags: N-terminal GST; dsDNA, one strand shown
T9 sequence: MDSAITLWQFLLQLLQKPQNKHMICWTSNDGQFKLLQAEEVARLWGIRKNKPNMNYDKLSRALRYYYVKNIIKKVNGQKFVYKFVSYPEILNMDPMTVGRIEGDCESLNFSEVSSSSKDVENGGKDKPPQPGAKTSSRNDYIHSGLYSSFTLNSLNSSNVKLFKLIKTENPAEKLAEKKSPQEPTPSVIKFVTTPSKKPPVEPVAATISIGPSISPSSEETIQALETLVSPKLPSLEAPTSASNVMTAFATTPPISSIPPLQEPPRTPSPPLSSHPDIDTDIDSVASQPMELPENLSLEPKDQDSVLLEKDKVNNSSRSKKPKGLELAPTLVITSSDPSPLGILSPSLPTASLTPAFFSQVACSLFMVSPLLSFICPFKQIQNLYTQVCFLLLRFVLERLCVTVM
Procedure, shortened: as §1

ETV2 = target: T10, ETV2 (Homo sapiens, UniProt O00321 1-342); settings: protein: recombinant; tags: N-terminal GST; dsDNA, one strand shown
T10 sequence: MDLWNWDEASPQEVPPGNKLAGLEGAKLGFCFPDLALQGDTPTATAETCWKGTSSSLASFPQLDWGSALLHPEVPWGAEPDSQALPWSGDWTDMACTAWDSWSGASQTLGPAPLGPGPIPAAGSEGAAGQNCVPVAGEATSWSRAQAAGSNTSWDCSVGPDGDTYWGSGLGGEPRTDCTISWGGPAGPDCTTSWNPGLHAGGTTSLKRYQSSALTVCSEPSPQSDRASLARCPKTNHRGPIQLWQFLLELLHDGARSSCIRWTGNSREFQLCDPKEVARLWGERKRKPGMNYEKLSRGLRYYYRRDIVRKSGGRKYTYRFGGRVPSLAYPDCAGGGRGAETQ
Procedure, shortened: as §1

ELF3 = target: T11, ELF3 (Homo sapiens, UniProt P78545 1-371); settings: protein: recombinant; tags: N-terminal GST; dsDNA, one strand shown
T11 sequence: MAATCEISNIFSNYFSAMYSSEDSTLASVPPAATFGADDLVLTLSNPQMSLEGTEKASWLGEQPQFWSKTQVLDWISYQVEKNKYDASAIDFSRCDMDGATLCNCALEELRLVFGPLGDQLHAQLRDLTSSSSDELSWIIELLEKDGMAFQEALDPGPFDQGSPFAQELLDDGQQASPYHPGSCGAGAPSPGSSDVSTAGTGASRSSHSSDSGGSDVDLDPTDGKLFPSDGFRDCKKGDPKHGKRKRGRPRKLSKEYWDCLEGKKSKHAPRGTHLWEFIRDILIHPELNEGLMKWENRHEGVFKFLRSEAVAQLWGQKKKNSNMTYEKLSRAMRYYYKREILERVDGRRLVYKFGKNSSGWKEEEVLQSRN
Procedure, shortened: as §1

ETV5, sequence (P41161 whole entry): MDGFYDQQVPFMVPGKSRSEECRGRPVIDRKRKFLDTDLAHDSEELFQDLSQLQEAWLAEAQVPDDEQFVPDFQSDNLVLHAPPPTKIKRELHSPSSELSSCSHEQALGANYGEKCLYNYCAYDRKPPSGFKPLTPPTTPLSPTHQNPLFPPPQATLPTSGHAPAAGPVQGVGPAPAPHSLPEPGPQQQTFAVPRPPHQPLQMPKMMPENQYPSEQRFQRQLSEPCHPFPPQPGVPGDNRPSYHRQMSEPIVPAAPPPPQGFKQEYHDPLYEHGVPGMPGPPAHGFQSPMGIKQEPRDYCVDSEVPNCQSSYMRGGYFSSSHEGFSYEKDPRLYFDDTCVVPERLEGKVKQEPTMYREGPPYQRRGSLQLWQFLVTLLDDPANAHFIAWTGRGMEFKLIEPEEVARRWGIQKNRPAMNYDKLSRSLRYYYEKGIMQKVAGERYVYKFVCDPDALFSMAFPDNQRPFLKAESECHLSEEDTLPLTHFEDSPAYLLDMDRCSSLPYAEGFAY
ELF4, sequence (Q99607 whole entry): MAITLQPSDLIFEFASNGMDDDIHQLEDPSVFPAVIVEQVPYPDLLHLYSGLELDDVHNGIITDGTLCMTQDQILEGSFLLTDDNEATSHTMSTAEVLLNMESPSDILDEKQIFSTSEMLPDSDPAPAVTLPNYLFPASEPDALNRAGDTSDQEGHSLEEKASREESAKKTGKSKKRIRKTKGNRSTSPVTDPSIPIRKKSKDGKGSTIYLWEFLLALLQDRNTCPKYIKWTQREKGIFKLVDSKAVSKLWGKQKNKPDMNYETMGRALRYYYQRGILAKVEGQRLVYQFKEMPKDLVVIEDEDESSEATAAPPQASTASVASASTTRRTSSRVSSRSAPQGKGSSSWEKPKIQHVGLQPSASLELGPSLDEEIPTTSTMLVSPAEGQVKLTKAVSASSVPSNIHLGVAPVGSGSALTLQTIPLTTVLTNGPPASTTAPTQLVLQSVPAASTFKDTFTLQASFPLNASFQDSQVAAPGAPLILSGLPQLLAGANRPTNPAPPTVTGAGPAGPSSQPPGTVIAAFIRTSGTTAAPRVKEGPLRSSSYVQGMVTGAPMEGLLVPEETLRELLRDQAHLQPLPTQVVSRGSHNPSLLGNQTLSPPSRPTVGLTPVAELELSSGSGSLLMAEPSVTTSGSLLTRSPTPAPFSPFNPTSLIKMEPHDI
SPIB, sequence (Q01892 whole entry): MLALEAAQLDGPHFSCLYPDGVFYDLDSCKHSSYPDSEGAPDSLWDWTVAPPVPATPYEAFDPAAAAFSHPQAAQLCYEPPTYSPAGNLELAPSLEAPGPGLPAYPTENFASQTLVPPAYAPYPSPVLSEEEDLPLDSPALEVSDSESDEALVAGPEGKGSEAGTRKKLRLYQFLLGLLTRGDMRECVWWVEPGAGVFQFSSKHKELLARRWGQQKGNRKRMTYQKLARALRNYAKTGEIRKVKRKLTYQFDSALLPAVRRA
HSF1, sequence (Q00613 whole entry): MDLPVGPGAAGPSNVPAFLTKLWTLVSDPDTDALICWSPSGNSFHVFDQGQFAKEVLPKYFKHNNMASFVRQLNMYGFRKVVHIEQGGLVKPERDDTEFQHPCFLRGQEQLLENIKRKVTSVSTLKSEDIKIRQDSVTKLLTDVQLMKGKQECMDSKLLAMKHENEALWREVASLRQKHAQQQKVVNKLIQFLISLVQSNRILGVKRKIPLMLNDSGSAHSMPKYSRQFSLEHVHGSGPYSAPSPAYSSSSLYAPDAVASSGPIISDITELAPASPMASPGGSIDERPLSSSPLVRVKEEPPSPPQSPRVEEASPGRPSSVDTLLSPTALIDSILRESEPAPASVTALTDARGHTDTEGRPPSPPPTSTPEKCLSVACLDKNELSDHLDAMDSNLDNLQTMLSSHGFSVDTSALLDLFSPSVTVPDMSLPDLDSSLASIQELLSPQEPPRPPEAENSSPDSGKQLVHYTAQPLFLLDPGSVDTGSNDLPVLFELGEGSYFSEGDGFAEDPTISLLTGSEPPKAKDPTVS
ELF1, sequence (P32519 whole entry): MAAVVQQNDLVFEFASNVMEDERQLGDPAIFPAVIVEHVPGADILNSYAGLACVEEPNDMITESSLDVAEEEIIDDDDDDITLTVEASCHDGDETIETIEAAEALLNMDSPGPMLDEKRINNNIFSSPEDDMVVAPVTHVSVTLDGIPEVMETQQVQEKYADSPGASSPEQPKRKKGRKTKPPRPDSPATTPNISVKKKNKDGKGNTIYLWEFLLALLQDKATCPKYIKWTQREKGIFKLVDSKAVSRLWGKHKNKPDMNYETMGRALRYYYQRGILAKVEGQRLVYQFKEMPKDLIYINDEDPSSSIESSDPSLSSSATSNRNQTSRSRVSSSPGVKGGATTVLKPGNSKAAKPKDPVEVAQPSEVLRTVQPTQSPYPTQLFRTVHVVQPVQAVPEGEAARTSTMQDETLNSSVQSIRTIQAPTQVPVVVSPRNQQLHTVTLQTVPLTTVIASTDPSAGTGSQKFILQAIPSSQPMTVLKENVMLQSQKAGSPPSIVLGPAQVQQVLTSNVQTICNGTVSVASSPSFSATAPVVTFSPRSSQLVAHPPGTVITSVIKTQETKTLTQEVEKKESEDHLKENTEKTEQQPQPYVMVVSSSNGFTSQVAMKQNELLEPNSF

## CTGGGT
FLI1
  binding signal: 1.21 fold enrichment (6-mer frequency, TF over GST control)
ELK1
  binding signal: 1.1 fold enrichment (6-mer frequency, TF over GST control)
GABPA
  binding signal: 1.18 fold enrichment (6-mer frequency, TF over GST control)
ERG
  binding signal: 1.12 fold enrichment (6-mer frequency, TF over GST control)
ELF1
  binding signal: 1.17 fold enrichment (6-mer frequency, TF over GST control)
EHF
  binding signal: 1.12 fold enrichment (6-mer frequency, TF over GST control)
SPI1
  binding signal: 1.13 fold enrichment (6-mer frequency, TF over GST control)
SPIB
  binding signal: 1.09 fold enrichment (6-mer frequency, TF over GST control)
ELK3
  binding signal: 1.1 fold enrichment (6-mer frequency, TF over GST control)
FEV
  binding signal: 1.06 fold enrichment (6-mer frequency, TF over GST control)
ETV5
  binding signal: 1.05 fold enrichment (6-mer frequency, TF over GST control)
HSF1
  binding signal: 1.04 fold enrichment (6-mer frequency, TF over GST control)
SPIC
  binding signal: 1.17 fold enrichment (6-mer frequency, TF over GST control)
ELF4
  binding signal: 1.13 fold enrichment (6-mer frequency, TF over GST control)
ELK4
  binding signal: 1.2 fold enrichment (6-mer frequency, TF over GST control)
ETV2
  binding signal: 1.22 fold enrichment (6-mer frequency, TF over GST control)
ELF3
  binding signal: 1.12 fold enrichment (6-mer frequency, TF over GST control)
